# Screening results deposited in PubChem BioAssay by Johns Hopkins Ion Channel Center.
# Kir21 inh: inhibitors of mouse Kir2.1 inward-rectifier potassium channel; 310,000 tested, 0.85% active; B-score at 10 µM; P35561; HEK293-Kir2.1, FluxOR thallium flux fluorescence; active compounds read low;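 active means fluorescence ratio B-score at or below minus 3 SD of library scores, with starting-brightness B-score within 2 SD, cut at about -4.2 in these data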;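 further: channel flux triggered by added potassium and thallium sulfate stimulus; B-score of peak minus minimum fluorescence over baseline after thallium stimulus; more negative B-score means stronger Kir2.1 block with less thallium influx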
# ANO1 block: blocks the mouse calcium-activated chloride channel TMEM16A. Q8BHY3. 310,000 tested, 1.2% active. normalized B-score (activity score, 25-100; higher = stronger inhibition) at 10 µM. HEK293 TMEM16A/YFP iodide influx fluorescence, ionomycin;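 active means ratio plate-corrected score three or more library SD toward inhibition, starting fluorescence score within five deviations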;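 further: score derived from kinetic fluorescence span divided by baseline fluorescence per well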
# ANO1 activ: mouse TMEM16A channel activation, primary screen; 340,000 tested, 0.3% active; HEK293 TMEM16A/YFP-H148Q/I152L, iodide quench fluorescence; active compounds read low; B-score at 10 µM;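 active means fluorescence-ratio B-score plate-corrected deviation score at least 3 library SD below zero, with starting fluorescence score within 5 deviations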;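 further: channel opened by trigger with iodide after compound preincubation; score built on the fluorescence ratio of max minus min over baseline; more negative score means more quench and so TMEM16A activation or potentiation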
# KCNK3 inh: human KCNK3 channel inhibition, primary screen | B-score at 10 µM | O14649 | 340,000 tested, 0.84% active | AID 602410 | CHO-KCNK3 thallium flux, FluxOR fluorescence; active compounds read low;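 active means B-score under library mean minus 4 SD, starting fluorescence ratio at most library mean plus 5 SD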;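 further: more negative B-score means stronger inhibition of thallium flux through KCNK3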
# KCNK9 block: inhibitors of human KCNK9 two-pore domain potassium channel | Q9NPC2 | HEK293 KCNK9, FluxOR thallium flux fluorescence; active compounds read low | B-score at 10 µM | 310,000 tested, 1.2% active | AID 488922;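 active means ratio B-score over 3 SD below the library mean, with starting fluorescence within 5 SD of its mean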;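 further: negative B-score means less thallium flux so channel inhibition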
# Target sequence (Q9NPC2 whole entry, looked up, the tested form may be a part): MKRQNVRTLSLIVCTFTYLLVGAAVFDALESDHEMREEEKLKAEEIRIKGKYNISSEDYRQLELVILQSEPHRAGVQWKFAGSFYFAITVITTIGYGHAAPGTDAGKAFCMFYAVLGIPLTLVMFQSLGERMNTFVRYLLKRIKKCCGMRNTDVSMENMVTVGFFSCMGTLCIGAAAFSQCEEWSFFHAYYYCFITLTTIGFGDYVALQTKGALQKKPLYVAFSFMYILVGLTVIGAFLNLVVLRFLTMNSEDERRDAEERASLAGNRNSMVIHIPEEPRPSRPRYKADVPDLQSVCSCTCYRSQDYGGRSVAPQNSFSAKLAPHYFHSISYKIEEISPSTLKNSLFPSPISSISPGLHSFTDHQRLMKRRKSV
# Numbers without * were called inactive; i = inactive; / = no result given. Sampled rows, rich in hits. Any-hit rate of the full collection: about 3.5%.
SMILES,Kir21 inh,ANO1 block,ANO1 activ,KCNK3 inh,KCNK9 block
CC(CCc1ccc(O)cc1)NC1C2CC3CC(C2)CC1C3 (configuration not stated),-3.8,i,i,i,i
COCc1cc(N2CCOCC2)nc(SCc2ccc(Cl)cc2)n1,0.23,i,i,i,i
CC(C(=O)N1CCN(C(=O)c2ccco2)CC1)n1sc2ccccc2c1=O (configuration not stated),1.1,i,-45*,i,i
COc1ccccc1C(c1nnnn1C1CCCC1)N1CCN2CCCC2C1 (configuration not stated),-1.1,i,-12*,i,i
C=CCn1c(SCC(=O)Nc2ccc3c(c2)OCCO3)nc2cc(C(=O)O)ccc2c1=O,/,/,i,i,/
CCN1Cc2c(/C=C/c3ccccc3)nc3ccc(OC)cc3c2N(c2cccc(Cl)c2)C1,-13*,i,i,i,i
CCOc1ccc(N(CC(=O)Nc2ccc(OC)cc2)C2=NC3CS(=O)(=O)CC3S2)cc1 (configuration not stated),-1.4,i,i,i,i
c1cncc(-c2nc(NCC3CCCO3)c3ccccc3n2)c1 (configuration not stated),-1.3,i,i,i,i
O=[N+]([O-])c1ccc(CN2CCN(c3ccccc3)CC2)o1,-0.54,i,i,i,i
CCN(CC(=O)Nc1ccc(OC)cc1)C(=O)c1ccc2[nH]c3c(c2c1)CC(C)CC3 (configuration not stated),/,/,i,i,/
COc1ccc(CC(=O)NC(C)c2ccc(S(N)(=O)=O)cc2)cc1S(=O)(=O)N1CCOCC1 (configuration not stated),-0.16,i,i,i,i
CCNC(=O)CSc1nnc(-c2ccc(OC)cc2)n1CC(C)C,0.84,i,i,i,i
COc1cc(NC(=O)OCc2ccccc2)c2ncccc2c1,/,/,i,-11*,/
Cn1nc(C(=O)Nc2ccccc2N2CCCC2)c2ccccc2c1=O,0.59,i,i,i,i
O=C(Nc1cccc(S(=O)(=O)N2CCCCCC2)c1)c1cc(=O)c2ccccc2o1,0.11,i,i,i,i
Cc1ccc2nc(CCc3nc4ccc(C)cc4[nH]3)[nH]c2c1,-4.4*,i,i,i,i
Cc1ccc(Cn2cc(CCC(=O)O)c3ccccc32)cc1,0.19,i,i,i,i
CC(C)(C)NS(=O)(=O)c1ccc(NS(C)(=O)=O)cc1,-0.86,i,i,i,i
O=C(NC1=NC2CCCCC2N1)c1ccccc1 (configuration not stated),/,i,-6.6*,i,/
CC1(C)CC(=O)C2=C(C1)OC1=C(C(=O)CC(C)(C)C1)C2c1ccc(O)c([N+](=O)[O-])c1,1.8,i,i,i,i
COC(=O)c1ccccc1NC(=O)CNCCc1ccc(OC)c(OC)c1,-0.35,i,i,i,i
O=C(Cc1ccccc1F)Nc1cccc(S(=O)(=O)N2CCOCC2)c1,/,/,i,i,/
COc1cc(Cl)c(C)cc1NC(=O)CNC(C)c1ccccc1OC (configuration not stated),-4.2*,i,i,i,i
Cc1ccccc1NC(=O)C1C2CCCCC21 (configuration not stated),1.2,i,i,i,i
CCc1cc2ccccc2nc1SCC(=O)N1CCN(C(=O)c2ccco2)CC1,-4.4*,/,i,i,i
SMILES,Kir21 inh,ANO1 block,ANO1 activ,KCNK3 inh,KCNK9 block
COc1ccc(CCNC(=O)c2ccc3nc(N4CCCCC4)sc3c2)cc1OC,-0.04,i,i,i,i
COc1ccc(S(=O)(=O)NCCSC(C)(C)C)c(Cl)c1Cl,-1.9,25*,i,i,i
C/C(=C\C(=O)c1ccccc1)Nc1ccc(Br)c(Cl)c1,-0.16,25*,i,i,i
CN(c1ccccc1)c1ccc(/C=C/[N+](=O)[O-])cc1,-11*,i,i,i,i
CC(C)(C)OC(=O)NCCc1nnc(SCc2ccccc2Cl)o1,-5.5*,i,i,i,i
COc1ccc(C(C)=O)cc1COc1cc(C)c(Cl)c(C)c1,-0.27,i,i,i,i
Cc1ccc(CNC(=O)[C@H](C)[C@H]2C[C@]2(C)[C@H](NC(=O)OCc2ccccc2)c2ccccc2)o1,0.02,i,i,i,i
O=S(=O)(c1ccccc1)N1CCN=C1SCc1cccnc1,-4.2*,i,i,i,i
O=S(=O)(c1ccccc1)N1CCCC1c1nc2ccccc2s1 (configuration not stated),-4.5*,i,i,i,i
Cc1ccc(NS(=O)(=O)c2ccccc2Cl)c2c1CC(C)(C)O2,-4.4*,i,i,i,i
O=C(NC(C(=O)N/N=C/c1cccnc1)c1n[nH]c(=O)c2ccccc12)c1ccccc1 (configuration not stated),-2.1,i,-6.4*,i,i
CCC(c1nnnn1CCc1ccccc1)N(Cc1ccco1)Cc1cc2c(C)ccc(C)c2[nH]c1=O (configuration not stated),-6.5e-16,i,i,i,-7.3*
CCOC(=O)C1=C(C(=O)OCC)N(Cc2ccccc2)CCC1=O,/,/,/,i,/
O=C(NC1CC1)C1CCN(C2CCN(C(=O)CC3=CCCCC3)CC2)CC1,-1.1,i,i,i,i
O=C(N/N=C/c1sc(N2CCOCC2)nc1-c1ccccc1)c1ccccc1Cl,-0.56,i,i,i,i
CCc1cc(=O)n2c([nH]c3ccccc32)c1C#N,1.1,i,i,i,i
CC(c1ccccc1)N(CCC(c1ccccc1)C1CCOC(C)(C)C1)C(=O)c1ccco1 (configuration not stated),-6*,i,i,i,i
COc1cc(CNCCc2ccccc2)cc(Br)c1OCC(=O)Nc1ccccc1C,-11*,i,i,i,i
Cc1ccc(OCC(=O)OC(C)CN2CCCCC2)cc1 (configuration not stated),-0.7,i,i,i,i
CCOc1ccc(CN(C)C(=O)CNC(=O)c2ccccc2)cc1,-0.02,i,i,i,i
Cc1cccc(S(=O)(=O)Nc2ccc(C)c3c2OC(C)(C)C3)c1,-5.9*,i,i,i,i
Cc1onc(-c2ccccc2Cl)c1C(=O)Oc1cc(N)n(S(=O)(=O)c2ccc(F)cc2)n1,/,25*,i,i,/
COc1ccc(Br)c(/C=N/NC(=O)COc2ccc(-c3ccccc3)cc2)c1,-0.3,i,/,-9.2*,i
O=C(NC1CCCCC1)c1sc(=S)n2c1[nH]c(=O)c1ccccc12,-1.1,100*,i,i,i
COc1cccc(NC(=S)N(CCc2c(C)[nH]c3ccccc23)Cc2cccs2)c1,/,i,i,-9.2*,/
